The source of these data is PubChem BioAssay (NCI).

The panel holds about 79,000 compounds, 15% with a hit somewhere; the sample as a whole holds those more often. A number with no mark means an inactive call. Active and inactive are the calls of the source. No stated cut-off is given here; in the data, active means growth inhibition above about 70%; inactive means the rest.

Experiment [1] is described as follows: NCI Yeast Anticancer Drug Screen. Data for the rad50 strain (AID 155).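 Further: 0% = growth of vehicle-only cultures of the same strain.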 Particulars: S. cerevisiae rad50 strain growth inhibition, hits give high values. In short, it runs like this: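 A DNA repair-deficient yeast mutant serves as the test organism; compound-induced growth inhibition is calculated against vehicle-treated cells.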
A short description of experiment [2]: NCI Yeast Anticancer Drug Screen. Data for the mec2-1 strain (AID 157). Particulars: S. cerevisiae mec2-1 strain, hits give high values. The method in brief: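 Vehicle-treated cultures served as reference for growth inhibition of compound-exposed mec2-1 yeast.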
Experiment [3] can be described thus: NCI Yeast Anticancer Drug Screen. Data for the sgs1 mgt1 strain (AID 161).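 Further: 0% = growth of cultures given vehicle only.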 Particulars: S. cerevisiae sgs1 mgt1 strain, hits give high values. In short, it runs like this: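 Test agents were incubated with a DNA-repair-mutant yeast strain. Growth was then read and compared against vehicle-treated controls.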
Experiment [4] in a line: NCI Yeast Anticancer Drug Screen. Data for the cln2 rad14 strain (AID 165).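 Further: 0% = growth equal to vehicle treated cultures.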 Particulars: S. cerevisiae cln2 rad14 strain, hits give high values. The method in brief:
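Each compound was tested on cln2 rad14 yeast. Inhibition of growth was calculated against vehicle-exposed controls.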

Experiment [5] in a line: NCI Yeast Anticancer Drug Screen. Data for the bub3 strain (AID 167). Particulars: S. cerevisiae bub3 mutant strain, hits give high values. The method in brief: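 Inhibition values come from growth of compound-treated mutant yeast normalised to vehicle-treated controls.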
A short description of experiment [6]: NCI Yeast Anticancer Drug Screen. Data for the mlh1 rad18 strain (AID 175). Particulars: S. cerevisiae mlh1 rad18 strain growth inhibition, hits give high values. The method in brief: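 Vehicle-treated cultures served as the reference for growth inhibition in a yeast strain carrying DNA damage repair alterations exposed to each compound.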
Setting [7] is: at 5.0 µM (retest, dose inferred, filed as 0.5).
Setting [8] is: at 50.0 µM (retest, dose inferred, filed as 5.0).

As for `O=C(CCl)OCC(Cl)Cl`, the growth inhibition in experiment [1] (setting [7]) is 3%; in experiment [1] (setting [8]), 2%; in experiment [1] (at 50.0 µM), 1.25%; in experiment [2] (setting [7]), 4%; in experiment [2] (setting [8]), 2%; in experiment [2] (at 50.0 µM), -2.5%. In addition, the growth inhibition in experiment [3] (setting [7]) was 1%; in experiment [3] (setting [8]) it was 6%; in experiment [3] (at 50.0 µM), 10.4%; in experiment [4] (setting [7]), 2%; in experiment [4] (setting [8]) it was -4%; in experiment [4] (at 50.0 µM), 19.6%. The growth inhibition in experiment [5] (setting [7]) was -2%; in experiment [5] (setting [8]) it was -3%; in experiment [5] (at 50.0 µM) it was 6.65%; in experiment [6] (setting [7]), 9%; in experiment [6] (setting [8]) it was 3%; in experiment [6] (at 50.0 µM), 20.6%.

As for `COC1/C=C\C=C(/C)C(=O)NC2=CC(=O)C(NCCCl)=C(CC(C)CC(OC)C(O)C(C)/C=C(/C)C1OC(N)=O)C2=O` (configuration not stated), the growth inhibition in experiment [1] (setting [7]) is 24%; in experiment [1] (setting [8]), 97% (active); in experiment [1] (at 50.0 µM) it was 91% (active); in experiment [2] (setting [7]), 49%; in experiment [2] (setting [8]) it was 98% (active); in experiment [2] (at 50.0 µM) it was 92.3% (active). Further, the growth inhibition in experiment [3] (setting [7]) was 89% (active); in experiment [3] (setting [8]), 99% (active); in experiment [3] (at 50.0 µM) it was 92.6% (active); in experiment [4] (setting [7]), 88% (active); in experiment [4] (setting [8]) it was 94% (active); in experiment [4] (at 50.0 µM) it was 90.4% (active). Besides, the growth inhibition was 87% (active) in experiment [5] (setting [7]); 98% (active) in experiment [5] (setting [8]); 90.5% (active) in experiment [5] (at 50.0 µM); 53% in experiment [6] (setting [7]); 98% (active) in experiment [6] (setting [8]); 89% (active) in experiment [6] (at 50.0 µM).

In the case of `CCC[CH2][Sn]([N]=C=S)([N]=C=S)[N]=C=S.O=P(c1ccccc1)(c1ccccc1)c1ccccc1.O=P(c1ccccc1)(c1ccccc1)c1ccccc1`, the growth inhibition in experiment [1] (setting [7]) is -5%; in experiment [1] (setting [8]), 27%; in experiment [1] (at 50.0 µM) it was 50.3%; in experiment [2] (setting [7]) it was -4%; in experiment [2] (setting [8]), 15%; in experiment [2] (at 50.0 µM), 61.2%. In addition, the growth inhibition in experiment [3] (setting [7]) was -4%; in experiment [3] (setting [8]), 46%; in experiment [3] (at 50.0 µM), 83.2% (active); in experiment [4] (setting [7]), -2%; in experiment [4] (setting [8]), 10%; in experiment [4] (at 50.0 µM), 23.1%. Besides, the growth inhibition in experiment [5] (setting [7]) is -4%; in experiment [5] (setting [8]), 33%; in experiment [5] (at 50.0 µM), 46.2%; in experiment [6] (setting [7]), -4%; in experiment [6] (setting [8]), 44%; in experiment [6] (at 50.0 µM), 75.3% (active).

Take `COc1ccc(C(Cc2ccc(Cl)c(Cl)c2)NCCO)cc1` (configuration not stated): the growth inhibition in experiment [1] (setting [7]) was -16%; in experiment [1] (setting [8]) it was 37%; in experiment [1] (at 50.0 µM) it was 75% (active); in experiment [2] (setting [7]), -5%; in experiment [2] (setting [8]) it was -1%; in experiment [2] (at 50.0 µM), 23.3%. Moreover, the growth inhibition in experiment [3] (setting [7]) is -35%; in experiment [3] (setting [8]), 27%; in experiment [3] (at 50.0 µM), 31.1%; in experiment [4] (setting [7]), -2%; in experiment [4] (setting [8]), 10%; in experiment [4] (at 50.0 µM) it was 11.9%. For the same compound, the growth inhibition is 4% in experiment [5] (setting [7]); 32% in experiment [5] (setting [8]); 59.1% in experiment [5] (at 50.0 µM); 3% in experiment [6] (setting [7]); 48% in experiment [6] (setting [8]); 86.2% (active) in experiment [6] (at 50.0 µM).

As for `ClCCN(CCCl)c1ccc(C=NCCCCN=Cc2ccc(N(CCCl)CCCl)cc2)cc1`, the growth inhibition in experiment [1] (setting [7]) is 3%; in experiment [1] (setting [8]), 82% (active); in experiment [1] (at 50.0 µM), 88.8% (active); in experiment [2] (setting [7]), 10%; in experiment [2] (setting [8]), 47%; in experiment [2] (at 50.0 µM), 47%. The growth inhibition is 8% in experiment [3] (setting [7]); 62% in experiment [3] (setting [8]); 82.8% (active) in experiment [3] (at 50.0 µM); -10% in experiment [4] (setting [7]); 82% (active) in experiment [4] (setting [8]); 88.6% (active) in experiment [4] (at 50.0 µM). Also, the growth inhibition in experiment [5] (setting [7]) was -10%; in experiment [5] (setting [8]), 3%; in experiment [5] (at 50.0 µM) it was 7.15%; in experiment [6] (setting [7]), 63%; in experiment [6] (setting [8]), 95% (active); in experiment [6] (at 50.0 µM), 85.8% (active).

Turning to `CC(=O)C(Br)C(C)=O.CC(=O)C(Br)C(C)=O.CC(=O)C(Br)C(C)=O.[Rh]`, the growth inhibition in experiment [1] (setting [7]) is 4%; in experiment [1] (setting [8]), -2%; in experiment [1] (at 50.0 µM), 99.2% (active); in experiment [2] (setting [7]), -22%; in experiment [2] (setting [8]), 1%; in experiment [2] (at 50.0 µM), 99.6% (active). Also, the growth inhibition was -1% in experiment [3] (setting [7]); 0% in experiment [3] (setting [8]); 99.6% (active) in experiment [3] (at 50.0 µM); 4% in experiment [4] (setting [7]); 4% in experiment [4] (setting [8]); 93.7% (active) in experiment [4] (at 50.0 µM). The growth inhibition is 1% in experiment [5] (setting [7]); -7% in experiment [5] (setting [8]); 99.4% (active) in experiment [5] (at 50.0 µM); 6% in experiment [6] (setting [7]); -18% in experiment [6] (setting [8]); 99.2% (active) in experiment [6] (at 50.0 µM).

Regarding `CSCCl`, the growth inhibition was 3% in experiment [1] (setting [7]); 51% in experiment [1] (setting [8]); 88.2% (active) in experiment [1] (at 50.0 µM); 3% in experiment [2] (setting [7]); 73% (active) in experiment [2] (setting [8]); 94.5% (active) in experiment [2] (at 50.0 µM). The growth inhibition in experiment [3] (setting [7]) was 4%; in experiment [3] (setting [8]), 86% (active); in experiment [3] (at 50.0 µM), 90% (active); in experiment [4] (setting [7]) it was 11%; in experiment [4] (setting [8]), 97% (active); in experiment [4] (at 50.0 µM), 88.8% (active). For the same compound, the growth inhibition was 0% in experiment [5] (setting [7]); 75% (active) in experiment [5] (setting [8]); 97.6% (active) in experiment [5] (at 50.0 µM); -6% in experiment [6] (setting [7]); 95% (active) in experiment [6] (setting [8]); 95% (active) in experiment [6] (at 50.0 µM).

Take `Cc1cccc2cc3ccccc3c[n+]12`: the growth inhibition in experiment [1] (setting [7]) is 5%; in experiment [1] (setting [8]), 63%; in experiment [1] (at 50.0 µM), 89.9% (active); in experiment [2] (setting [7]), 6%; in experiment [2] (setting [8]) it was 49%; in experiment [2] (at 50.0 µM) it was 84% (active). The growth inhibition in experiment [3] (setting [7]) was -12%; in experiment [3] (setting [8]), 79% (active); in experiment [3] (at 50.0 µM), 97.3% (active); in experiment [4] (setting [7]), 2%; in experiment [4] (setting [8]), 73% (active); in experiment [4] (at 50.0 µM) it was 62.2%. Further, the growth inhibition in experiment [5] (setting [7]) was -1%; in experiment [5] (setting [8]), 57%; in experiment [5] (at 50.0 µM) it was 54.2%; in experiment [6] (setting [7]) it was 14%; in experiment [6] (setting [8]), 89% (active); in experiment [6] (at 50.0 µM), 91% (active).

Consider `CCC1(O)C(=O)OCc2c1cc1n(c2=O)Cc2cc3cc([N+](=O)[O-])ccc3nc2-1` (configuration not stated), for which the growth inhibition in experiment [1] (setting [7]) is 76% (active); in experiment [1] (setting [8]), 95% (active); in experiment [1] (at 50.0 µM) it was 77.9% (active); in experiment [2] (setting [7]), 10%; in experiment [2] (setting [8]), 46%; in experiment [2] (at 50.0 µM), 43.4%. Besides, the growth inhibition in experiment [3] (setting [7]) was 21%; in experiment [3] (setting [8]) it was 33%; in experiment [3] (at 50.0 µM), 24.9%; in experiment [4] (setting [7]), 14%; in experiment [4] (setting [8]) it was 8%; in experiment [4] (at 50.0 µM), -2.9%. In addition, the growth inhibition is 13% in experiment [5] (setting [7]); 10% in experiment [5] (setting [8]); -21.3% in experiment [5] (at 50.0 µM); 10% in experiment [6] (setting [7]); 32% in experiment [6] (setting [8]); 59.5% in experiment [6] (at 50.0 µM).
